Test results reported in PubChem BioAssay (NCI).
Where “and” joins values, the source holds several entries; their conditions need not be identical. Equal values may be shown once. Compounds without any hit were thinned out: in the full panel of roughly 83,000, 20% have a hit.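 How to read the values: 0–100, growth inhibition (40 = 60% inhibited); 0, no net growth; -100 to 0, cell death (-40 = 40% of starting cells died; -100 = all dead).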 Calls of active or inactive are those of the source. Rule for the calls: active = growth percent below 10; inactive = the rest.

tested on: OVCAR-4 ovarian; assay: NCI-60 one-dose screen, 48 h (100 = growth as untreated, 0 = no growth, -100 = all killed); settings: 10 µM unless noted

Row | SMILES | growth
1 | O=[N+]([O-])c1ccccc1/C=N\Nc1ccccc1 | 82.2% (inactive) and 86.3% (inactive)
2 | CCN(CC)CCNc1cc(-c2cccc(OC(F)(F)F)c2)nc2ccc(N3CCCC3)cc12 | 59.3% (inactive) and 44.7% (inactive) and 30% (inactive)
3 | CC(=O)Nc1cc(S(=O)(=O)O)cc2cc(S(=O)(=O)O)c(N=Nc3ccccc3)c(O)c12 | 109% (inactive)
4 | CC(C)CNC(=O)c1ccccc1C(=O)NC1(C(=O)NCC(C)C)CCCC1 | 107% (inactive) and 111% (inactive)
5 | COc1cc2nc(N3CCN(C(=O)C4COc5ccccc5O4)CC3)nc(N)c2cc1OC (stereo unspecified) | 92.4% (inactive) and 93.2% (inactive) and 98.9% (inactive)
6 | O=C(Cc1cccc2ccccc12)N/N=C/c1ccc2c(c1)CCC2 | 104% (inactive)
7 | CC1=C(/C=C/C(C)=C/C=C/C(C)=C/C(=O)O)C(C)(C)CCC1 | 86.9% (inactive) and 92% (inactive) and 85% (inactive)
8 | O=C(Nc1ccc(Br)cc1)c1cc(Br)ccc1O | 9.76% (active) and 24.8% (inactive)
9 | Cc1cc(-c2ccc(NS(=O)(=O)c3ccccc3)c(C)c2)ccc1NS(=O)(=O)c1ccccc1 | 66.2% (inactive) and 99% (inactive)
10 | O=C(CCl)c1ccc2c(c1)Nc1ccccc1S2 | 90.1% (inactive) and 83.4% (inactive)
11 | CC1CCCc2sc3nc(NNC(=O)c4cnccn4)n(-c4ccccc4)c(=O)c3c21 (stereo unspecified) | -3.93% (active) and -20.4% (active)
